Common to all, as to experiment: DAPPL (digital affinity profiling via proximity ligation, sequencing); 10 mM Tris-HCl pH 7.5, 50 mM NaCl, 1 mM DTT, 4% glycerol, room temperature, 30 min; GST-TFs on glutathione beads, 16-mer random dsDNA library, 0.1% formaldehyde crosslink after washing; high values mean tight binding
For one test, the target named is T1, FEV (Homo sapiens, UniProt Q99581 1-238).
T1 sequence: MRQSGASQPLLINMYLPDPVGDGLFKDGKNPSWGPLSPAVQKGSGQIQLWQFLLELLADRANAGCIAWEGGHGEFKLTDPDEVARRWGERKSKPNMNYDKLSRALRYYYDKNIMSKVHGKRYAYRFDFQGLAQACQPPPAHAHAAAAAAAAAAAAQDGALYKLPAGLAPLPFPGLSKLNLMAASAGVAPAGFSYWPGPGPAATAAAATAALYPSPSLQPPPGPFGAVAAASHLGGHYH
The settings on record: protein: recombinant; tags: N-terminal GST; dsDNA, one strand shown. The method, boiled down:
(§1)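 Human transcription factors fused to GST were expressed in yeast, captured on glutathione beads, given DNA barcodes and pooled with a GST-only negative control. Pools were incubated with 200 nmole of a 16-mer random double-stranded DNA library in Tris/NaCl/DTT/glycerol buffer at room temperature for 30 min. They were then washed, crosslinked with 0.1% formaldehyde, proximity-ligated (BsaI/T4 ligase, 1 h, 37 °C), PCR-amplified and sequenced on an Illumina NextSeq500. Binding signal is each 6-mer's read frequency for a factor divided by its frequency for the GST control.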

Another test deals with ETV5 (Homo sapiens, UniProt P41161 1-510). The settings on record: protein: recombinant; tags: N-terminal GST; dsDNA, one strand shown. The essentials: as §1
The next test has as its target HSF1 (Homo sapiens, UniProt Q00613 1-529). The settings on record: protein: recombinant; tags: N-terminal GST; chain copies: 3; dsDNA, one strand shown. The method, boiled down: as §1
For another test, the target named is T2, SPIC (Homo sapiens, UniProt Q8N5J4 1-248).
T2 sequence: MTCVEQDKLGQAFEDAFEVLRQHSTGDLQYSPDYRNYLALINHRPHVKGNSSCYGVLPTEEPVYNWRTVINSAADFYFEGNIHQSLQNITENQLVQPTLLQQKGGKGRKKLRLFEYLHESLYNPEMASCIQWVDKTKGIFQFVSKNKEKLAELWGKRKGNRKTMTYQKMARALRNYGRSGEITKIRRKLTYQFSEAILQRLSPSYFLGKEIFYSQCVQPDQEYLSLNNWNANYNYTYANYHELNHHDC
The settings on record: protein: recombinant; tags: N-terminal GST; dsDNA, one strand shown. The method, boiled down:
as §1

For a further test, the target named is ELF4 (Homo sapiens, UniProt Q99607 1-663). Conditions: protein: recombinant; tags: N-terminal GST; dsDNA, one strand shown. The method, boiled down:
as §1

Another test addresses T3, ELK4 (Homo sapiens, UniProt P28324-2 1-405).
T3 sequence: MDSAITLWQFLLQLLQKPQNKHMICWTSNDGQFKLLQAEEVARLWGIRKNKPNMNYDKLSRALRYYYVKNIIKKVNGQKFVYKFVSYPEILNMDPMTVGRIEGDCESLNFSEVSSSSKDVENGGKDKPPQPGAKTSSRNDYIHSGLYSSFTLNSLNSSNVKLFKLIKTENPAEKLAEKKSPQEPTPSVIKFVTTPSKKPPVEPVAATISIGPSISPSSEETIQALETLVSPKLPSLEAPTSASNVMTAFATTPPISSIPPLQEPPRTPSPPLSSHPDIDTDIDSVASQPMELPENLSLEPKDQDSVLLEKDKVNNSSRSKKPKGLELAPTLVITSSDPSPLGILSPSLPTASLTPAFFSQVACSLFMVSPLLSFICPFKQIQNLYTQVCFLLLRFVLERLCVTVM
Conditions: protein: recombinant; tags: N-terminal GST; dsDNA, one strand shown. The method, boiled down:
as §1

A further test deals with T4, ETV2 (Homo sapiens, UniProt O00321 1-342).
T4 sequence: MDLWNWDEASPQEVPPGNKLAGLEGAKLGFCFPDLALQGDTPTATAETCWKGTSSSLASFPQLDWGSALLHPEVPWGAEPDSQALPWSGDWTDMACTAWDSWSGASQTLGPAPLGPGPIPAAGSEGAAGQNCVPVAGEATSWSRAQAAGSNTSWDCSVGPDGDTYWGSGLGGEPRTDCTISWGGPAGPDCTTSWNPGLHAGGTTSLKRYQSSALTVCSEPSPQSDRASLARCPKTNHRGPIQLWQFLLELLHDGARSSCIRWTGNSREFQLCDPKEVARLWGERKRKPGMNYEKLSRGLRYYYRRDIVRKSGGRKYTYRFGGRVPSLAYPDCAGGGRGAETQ
Conditions: protein: recombinant; tags: N-terminal GST; dsDNA, one strand shown. The essentials: as §1

In the next test the target is T5, ELF3 (Homo sapiens, UniProt P78545 1-371).
T5 sequence: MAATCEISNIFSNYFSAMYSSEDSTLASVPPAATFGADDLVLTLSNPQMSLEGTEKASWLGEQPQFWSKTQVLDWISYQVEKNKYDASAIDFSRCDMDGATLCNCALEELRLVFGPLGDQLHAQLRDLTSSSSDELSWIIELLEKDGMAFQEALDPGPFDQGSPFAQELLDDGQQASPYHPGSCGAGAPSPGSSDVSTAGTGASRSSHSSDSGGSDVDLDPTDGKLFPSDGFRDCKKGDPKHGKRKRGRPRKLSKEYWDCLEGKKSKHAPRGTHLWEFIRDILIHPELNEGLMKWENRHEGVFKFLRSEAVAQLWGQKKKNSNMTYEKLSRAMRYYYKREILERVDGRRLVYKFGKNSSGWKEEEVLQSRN
Conditions: protein: recombinant; tags: N-terminal GST; dsDNA, one strand shown. The method, boiled down: as §1

Another test concerns the target CRX (Homo sapiens, UniProt O43186 1-299). The settings on record: protein: recombinant; tags: N-terminal GST; dsDNA, one strand shown. The method, boiled down: as §1
The target in another test is ETV1 (Homo sapiens, UniProt P50549 1-477). Conditions: protein: recombinant; tags: N-terminal GST; dsDNA, one strand shown. The method, boiled down:
as §1

A further test has as its target T6, ERF (Homo sapiens, UniProt P50548 1-548).
T6 sequence: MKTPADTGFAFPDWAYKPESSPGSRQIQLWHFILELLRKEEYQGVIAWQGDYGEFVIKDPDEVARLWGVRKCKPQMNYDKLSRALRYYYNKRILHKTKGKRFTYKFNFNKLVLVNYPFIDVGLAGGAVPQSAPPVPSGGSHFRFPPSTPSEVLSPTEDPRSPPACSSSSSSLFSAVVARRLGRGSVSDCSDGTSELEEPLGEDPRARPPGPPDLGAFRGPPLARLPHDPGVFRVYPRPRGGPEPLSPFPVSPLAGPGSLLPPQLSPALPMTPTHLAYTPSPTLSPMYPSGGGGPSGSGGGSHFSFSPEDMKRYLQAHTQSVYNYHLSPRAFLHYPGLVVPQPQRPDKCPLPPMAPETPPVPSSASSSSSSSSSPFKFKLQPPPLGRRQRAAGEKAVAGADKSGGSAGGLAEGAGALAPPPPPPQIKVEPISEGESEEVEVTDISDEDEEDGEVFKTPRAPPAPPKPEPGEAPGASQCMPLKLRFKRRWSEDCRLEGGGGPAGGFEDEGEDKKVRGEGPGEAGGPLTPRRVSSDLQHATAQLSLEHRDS
The settings on record: protein: recombinant; tags: N-terminal GST; dsDNA, one strand shown. The essentials: as §1

For the next test, the target named is T7, ETV3L (Homo sapiens, UniProt Q6ZN32 1-361).
T7 sequence: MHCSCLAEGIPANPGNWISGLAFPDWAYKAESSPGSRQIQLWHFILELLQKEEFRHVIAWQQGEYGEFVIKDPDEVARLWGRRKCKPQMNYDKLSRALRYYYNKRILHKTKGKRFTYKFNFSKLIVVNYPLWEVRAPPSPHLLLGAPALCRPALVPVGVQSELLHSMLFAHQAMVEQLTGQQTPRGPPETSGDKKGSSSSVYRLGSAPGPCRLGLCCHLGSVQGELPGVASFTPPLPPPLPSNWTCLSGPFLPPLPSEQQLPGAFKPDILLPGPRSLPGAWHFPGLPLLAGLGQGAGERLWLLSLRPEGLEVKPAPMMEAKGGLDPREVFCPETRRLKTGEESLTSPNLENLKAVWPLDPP
The settings on record: protein: recombinant; tags: N-terminal GST; dsDNA, one strand shown. The essentials: as §1

The next test deals with T8, ETS2 (Homo sapiens, UniProt P15036 1-469).
T8 sequence: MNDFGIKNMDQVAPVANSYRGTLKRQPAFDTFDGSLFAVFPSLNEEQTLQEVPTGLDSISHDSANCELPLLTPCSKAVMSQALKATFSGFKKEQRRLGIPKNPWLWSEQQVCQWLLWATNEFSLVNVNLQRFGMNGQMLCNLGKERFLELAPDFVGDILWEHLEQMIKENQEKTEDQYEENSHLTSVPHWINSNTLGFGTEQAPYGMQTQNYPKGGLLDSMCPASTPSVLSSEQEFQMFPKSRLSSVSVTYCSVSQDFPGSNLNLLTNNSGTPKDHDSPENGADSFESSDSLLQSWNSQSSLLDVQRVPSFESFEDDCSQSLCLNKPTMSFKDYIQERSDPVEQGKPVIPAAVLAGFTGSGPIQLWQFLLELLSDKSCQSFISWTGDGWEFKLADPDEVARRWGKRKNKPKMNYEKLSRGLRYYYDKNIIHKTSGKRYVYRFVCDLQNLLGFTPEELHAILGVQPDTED
The settings on record: protein: recombinant; tags: N-terminal GST; dsDNA, one strand shown. The essentials:
as §1

The target of the next test is T9, SPDEF (Homo sapiens, UniProt O95238 1-335).
T9 sequence: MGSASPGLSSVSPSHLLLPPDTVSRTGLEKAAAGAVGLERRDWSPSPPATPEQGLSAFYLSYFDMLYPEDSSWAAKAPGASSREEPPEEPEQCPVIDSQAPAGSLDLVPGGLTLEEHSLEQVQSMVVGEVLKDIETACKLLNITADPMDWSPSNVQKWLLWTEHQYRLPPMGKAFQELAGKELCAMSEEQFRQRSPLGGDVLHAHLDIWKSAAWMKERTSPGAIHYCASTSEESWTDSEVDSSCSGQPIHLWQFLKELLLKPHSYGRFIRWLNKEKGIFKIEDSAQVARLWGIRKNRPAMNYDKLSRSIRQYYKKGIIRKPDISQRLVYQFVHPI
The settings on record: protein: recombinant; tags: N-terminal GST; dsDNA, one strand shown. The method, boiled down:
as §1

The target of a further test is T10, ETV7 (Homo sapiens, UniProt Q9Y603 1-341).
T10 sequence: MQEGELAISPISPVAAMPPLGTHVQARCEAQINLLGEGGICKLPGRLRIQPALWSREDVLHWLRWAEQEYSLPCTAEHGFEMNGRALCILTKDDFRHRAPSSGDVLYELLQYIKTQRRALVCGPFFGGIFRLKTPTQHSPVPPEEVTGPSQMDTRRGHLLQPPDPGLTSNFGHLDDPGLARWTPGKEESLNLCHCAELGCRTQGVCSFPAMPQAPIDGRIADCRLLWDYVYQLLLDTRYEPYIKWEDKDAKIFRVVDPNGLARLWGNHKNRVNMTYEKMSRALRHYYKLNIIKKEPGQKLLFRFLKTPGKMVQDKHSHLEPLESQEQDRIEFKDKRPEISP
The settings on record: protein: recombinant; tags: N-terminal GST; dsDNA, one strand shown. The essentials:
as §1

Another test addresses T11, ELF5 (Homo sapiens, UniProt Q9UKW6-2 1-255).
T11 sequence: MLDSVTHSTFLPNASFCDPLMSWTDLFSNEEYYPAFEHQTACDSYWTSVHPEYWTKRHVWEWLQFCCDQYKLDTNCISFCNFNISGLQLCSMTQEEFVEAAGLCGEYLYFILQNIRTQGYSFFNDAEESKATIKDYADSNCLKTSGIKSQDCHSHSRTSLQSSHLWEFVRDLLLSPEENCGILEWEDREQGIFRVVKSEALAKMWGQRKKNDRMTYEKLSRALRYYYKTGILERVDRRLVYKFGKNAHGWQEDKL
Conditions: protein: recombinant; tags: N-terminal GST; dsDNA, one strand shown. The essentials:
as §1

For another test, the target named is T12, ETV3 (Homo sapiens, UniProt P41162-2 1-143).
T12 sequence: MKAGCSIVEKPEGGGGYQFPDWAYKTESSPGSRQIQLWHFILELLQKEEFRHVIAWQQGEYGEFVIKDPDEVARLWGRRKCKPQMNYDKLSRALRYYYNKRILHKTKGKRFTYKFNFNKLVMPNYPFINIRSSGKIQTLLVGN
The settings on record: protein: recombinant; tags: N-terminal GST; dsDNA, one strand shown. The method, boiled down: as §1

In another test the target is ETV6 (Homo sapiens, UniProt P41212 1-452). The settings on record: protein: recombinant; tags: N-terminal GST; dsDNA, one strand shown. The essentials: as §1

Among the data in PMC7862700, “An all-to-all approach to the identification of sequence-specific readers for epigenetic DNA modifications on cytosine” are binding signal values, retold here.

ETV6, sequence (P41212 whole entry): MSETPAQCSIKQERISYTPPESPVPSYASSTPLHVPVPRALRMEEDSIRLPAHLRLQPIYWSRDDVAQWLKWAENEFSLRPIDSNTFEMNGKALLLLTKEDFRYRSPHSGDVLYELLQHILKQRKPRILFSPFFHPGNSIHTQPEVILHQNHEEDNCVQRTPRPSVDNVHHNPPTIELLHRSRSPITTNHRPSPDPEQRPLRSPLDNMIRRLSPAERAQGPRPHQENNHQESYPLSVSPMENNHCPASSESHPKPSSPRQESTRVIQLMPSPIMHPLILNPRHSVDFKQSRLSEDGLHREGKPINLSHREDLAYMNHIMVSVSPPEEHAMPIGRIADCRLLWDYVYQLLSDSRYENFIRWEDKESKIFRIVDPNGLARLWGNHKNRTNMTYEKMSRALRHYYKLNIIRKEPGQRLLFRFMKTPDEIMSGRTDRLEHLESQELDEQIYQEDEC
ELF4, sequence (Q99607 whole entry): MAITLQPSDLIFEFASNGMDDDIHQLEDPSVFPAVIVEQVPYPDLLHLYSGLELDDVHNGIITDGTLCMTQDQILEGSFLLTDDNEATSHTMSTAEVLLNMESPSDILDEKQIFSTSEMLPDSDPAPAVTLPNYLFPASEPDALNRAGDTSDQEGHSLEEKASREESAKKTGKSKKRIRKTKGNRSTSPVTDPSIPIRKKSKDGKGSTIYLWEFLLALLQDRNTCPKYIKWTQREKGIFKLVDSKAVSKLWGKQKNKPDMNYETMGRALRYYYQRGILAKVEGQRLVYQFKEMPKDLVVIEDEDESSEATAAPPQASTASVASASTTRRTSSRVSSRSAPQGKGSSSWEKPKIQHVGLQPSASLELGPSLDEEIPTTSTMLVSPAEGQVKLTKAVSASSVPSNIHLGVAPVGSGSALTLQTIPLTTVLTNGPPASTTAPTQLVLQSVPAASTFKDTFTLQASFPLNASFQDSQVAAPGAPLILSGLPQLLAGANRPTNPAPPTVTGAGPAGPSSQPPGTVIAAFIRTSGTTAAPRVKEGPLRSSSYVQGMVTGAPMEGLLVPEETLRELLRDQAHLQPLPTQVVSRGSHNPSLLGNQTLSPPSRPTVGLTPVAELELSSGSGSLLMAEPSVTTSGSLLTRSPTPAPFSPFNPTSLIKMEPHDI
ETV5, sequence (P41161 whole entry): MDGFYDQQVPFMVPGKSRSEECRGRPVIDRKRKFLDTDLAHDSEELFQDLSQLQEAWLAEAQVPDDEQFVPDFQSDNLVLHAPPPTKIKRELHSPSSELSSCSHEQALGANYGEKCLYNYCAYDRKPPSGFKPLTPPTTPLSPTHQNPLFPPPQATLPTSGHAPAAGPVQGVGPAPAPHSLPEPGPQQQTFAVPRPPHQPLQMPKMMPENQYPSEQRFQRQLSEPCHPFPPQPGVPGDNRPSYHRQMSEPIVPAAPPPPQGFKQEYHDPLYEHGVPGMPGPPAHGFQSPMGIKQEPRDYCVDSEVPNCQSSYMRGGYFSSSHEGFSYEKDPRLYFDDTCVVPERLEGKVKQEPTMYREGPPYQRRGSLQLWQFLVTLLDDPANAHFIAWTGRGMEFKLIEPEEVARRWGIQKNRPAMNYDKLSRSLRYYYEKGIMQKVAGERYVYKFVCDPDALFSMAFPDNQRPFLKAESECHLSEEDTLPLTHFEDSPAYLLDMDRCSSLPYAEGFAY
CRX, sequence (O43186 whole entry): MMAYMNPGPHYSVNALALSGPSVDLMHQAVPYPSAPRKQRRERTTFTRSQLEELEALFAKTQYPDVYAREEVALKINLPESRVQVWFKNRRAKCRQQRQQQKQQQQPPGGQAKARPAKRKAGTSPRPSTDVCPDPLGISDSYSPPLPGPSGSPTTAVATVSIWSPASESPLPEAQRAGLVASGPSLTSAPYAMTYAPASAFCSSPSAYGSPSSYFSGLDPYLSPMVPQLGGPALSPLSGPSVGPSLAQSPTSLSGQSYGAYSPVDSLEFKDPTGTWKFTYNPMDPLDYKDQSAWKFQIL
ETV1, sequence (P50549 whole entry): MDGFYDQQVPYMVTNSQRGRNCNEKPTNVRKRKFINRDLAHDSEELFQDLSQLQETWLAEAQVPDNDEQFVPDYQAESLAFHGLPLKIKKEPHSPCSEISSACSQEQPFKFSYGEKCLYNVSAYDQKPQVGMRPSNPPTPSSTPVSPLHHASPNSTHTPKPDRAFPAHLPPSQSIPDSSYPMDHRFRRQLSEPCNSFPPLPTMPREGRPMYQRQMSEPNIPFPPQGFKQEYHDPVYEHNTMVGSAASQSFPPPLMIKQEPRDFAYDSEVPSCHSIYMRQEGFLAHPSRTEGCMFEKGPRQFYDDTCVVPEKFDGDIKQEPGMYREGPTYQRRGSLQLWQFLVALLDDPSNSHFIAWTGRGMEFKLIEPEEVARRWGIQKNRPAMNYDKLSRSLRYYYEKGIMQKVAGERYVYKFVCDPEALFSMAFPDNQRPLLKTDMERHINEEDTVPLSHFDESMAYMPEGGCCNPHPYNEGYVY
HSF1, sequence (Q00613 whole entry): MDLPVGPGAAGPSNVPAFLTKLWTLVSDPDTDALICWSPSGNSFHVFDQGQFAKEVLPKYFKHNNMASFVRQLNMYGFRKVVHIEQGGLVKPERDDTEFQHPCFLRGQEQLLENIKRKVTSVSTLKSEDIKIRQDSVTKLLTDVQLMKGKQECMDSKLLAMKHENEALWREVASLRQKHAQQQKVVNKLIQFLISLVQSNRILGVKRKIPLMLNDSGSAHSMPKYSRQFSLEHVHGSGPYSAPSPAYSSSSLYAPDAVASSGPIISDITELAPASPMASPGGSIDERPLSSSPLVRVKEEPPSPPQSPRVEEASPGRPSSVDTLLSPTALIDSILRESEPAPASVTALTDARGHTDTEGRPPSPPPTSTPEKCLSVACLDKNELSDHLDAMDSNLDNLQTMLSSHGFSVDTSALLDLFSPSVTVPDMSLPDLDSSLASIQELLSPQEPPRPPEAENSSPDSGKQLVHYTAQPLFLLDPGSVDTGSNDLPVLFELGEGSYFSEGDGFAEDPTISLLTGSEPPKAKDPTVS

In the case of TTTGCT, the binding signal with FEV is 1.16 fold enrichment (6-mer frequency, TF over GST control); with ETV5, 1.2 fold enrichment (6-mer frequency, TF over GST control); in the test with HSF1, 1.47 fold enrichment (6-mer frequency, TF over GST control); with SPIC, 1.22 fold enrichment (6-mer frequency, TF over GST control); in the test with ELF4, 1.27 fold enrichment (6-mer frequency, TF over GST control); in the test with ELK4 it was 1.36 fold enrichment (6-mer frequency, TF over GST control). For the same sequence, the binding signal is 1.39 fold enrichment (6-mer frequency, TF over GST control) with ETV2; 1.33 fold enrichment (6-mer frequency, TF over GST control) with ELF3; 1.45 fold enrichment (6-mer frequency, TF over GST control) with CRX; 1.18 fold enrichment (6-mer frequency, TF over GST control) in the test with ETV1; 1.39 fold enrichment (6-mer frequency, TF over GST control) with ERF; 1.22 fold enrichment (6-mer frequency, TF over GST control) with ETV3L. The binding signal in the test with ETS2 is 1.32 fold enrichment (6-mer frequency, TF over GST control); in the test with SPDEF it was 1.16 fold enrichment (6-mer frequency, TF over GST control); in the test with ETV7, 1.38 fold enrichment (6-mer frequency, TF over GST control); with ELF5, 1.16 fold enrichment (6-mer frequency, TF over GST control); in the test with ETV3, 1.24 fold enrichment (6-mer frequency, TF over GST control); in the test with ETV6, 1.14 fold enrichment (6-mer frequency, TF over GST control).
